Measured values: PubChem BioAssay (NCI)
Where “and” joins values, the source holds several entries; their conditions need not be identical. Equal entries are not always repeated. The panel holds about 83,000 compounds, 20% with a hit somewhere; the sample as a whole holds those more often.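 Method: cells in 96-well plates; compound added at one concentration; 48 h incubation; percent growth measured; values under 10 scored active.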 Calls of active or inactive are those of the source.

Assays:
Assay in all cases: NCI-60 one-dose screen, 48 h (100 = growth as untreated, 0 = no growth, -100 = all killed)
Conditions in all cases: 10 µM unless noted
HCT-15 colon = system: HCT-15 colon
HT29 colon = system: HT29 colon
SNB-75 CNS = system: SNB-75 CNS
SNB-19 CNS = system: SNB-19 CNS
U251 CNS = system: U251 CNS
PC-3 prostate = system: PC-3 prostate
SK-MEL-5 melanoma = system: SK-MEL-5 melanoma
UACC-62 melanoma = system: UACC-62 melanoma
LOX IMVI melanoma = system: LOX IMVI melanoma
SK-MEL-28 melanoma = system: SK-MEL-28 melanoma
SK-MEL-2 melanoma = system: SK-MEL-2 melanoma
EKVX NSCLC = system: EKVX NSCLC
SN12C renal = system: SN12C renal
UO-31 renal = system: UO-31 renal
TK-10 renal = system: TK-10 renal
ACHN renal = system: ACHN renal
CAKI-1 renal = system: CAKI-1 renal
A498 renal = system: A498 renal
CCRF-CEM leukemia = system: CCRF-CEM leukemia
MOLT-4 leukemia = system: MOLT-4 leukemia

Measured: growth

COc1ccc(-c2ccc(-c3ccc(C(=N)N)cn3)o2)cc1Cl
inactive: HCT-15 colon 18.7% | SNB-75 CNS 89.3% | SNB-19 CNS 40% | PC-3 prostate 46.1% | SK-MEL-5 melanoma 12% | UACC-62 melanoma 86.5% | SK-MEL-28 melanoma 70.1% | SK-MEL-2 melanoma 83.1% | EKVX NSCLC 70.4% | SN12C renal 44.5% | UO-31 renal 52.4% | TK-10 renal 94.4% | ACHN renal 17.3% | CAKI-1 renal 40.2% | A498 renal 80.5% | MOLT-4 leukemia 10.7%
active: HT29 colon 4.81% | U251 CNS 0.889% | LOX IMVI melanoma -71% | CCRF-CEM leukemia -4.6%

O=C([C@H]1C[C@H]1c1ccc(S(F)(F)(F)(F)F)cc1)N1CCN(c2cc(Cl)ccc2C(F)(F)F)CC1
inactive: HCT-15 colon 88.1% | HT29 colon 67.5% | SNB-75 CNS 101% | SNB-19 CNS 97.1% | U251 CNS 94.2% | PC-3 prostate 74.2% | SK-MEL-5 melanoma 89.9% | UACC-62 melanoma 67.4% | LOX IMVI melanoma 102% | SK-MEL-28 melanoma 97.1% | SK-MEL-2 melanoma 91.7% | EKVX NSCLC 91.9% | SN12C renal 101% | UO-31 renal 67.8% | TK-10 renal 93.6% | ACHN renal 93.4% | CAKI-1 renal 67.3% | A498 renal 94.4% | CCRF-CEM leukemia 96.4% | MOLT-4 leukemia 76.9%

Cn1cc2c(=O)nc3c(-c4nc5ccccc5[nH]4)n[nH]n3c2n1
inactive: HCT-15 colon 80.1% | HT29 colon 89.7% | SNB-75 CNS 93.4% | SNB-19 CNS 95.8% | U251 CNS 89.6% | PC-3 prostate 67.1% | SK-MEL-5 melanoma 53.1% | UACC-62 melanoma 70.6% | LOX IMVI melanoma 72.5% | SK-MEL-28 melanoma 82.5% | SK-MEL-2 melanoma 30.4% | EKVX NSCLC 95.6% | SN12C renal 77.9% | UO-31 renal 90.8% | TK-10 renal 120% | ACHN renal 98.1% | CAKI-1 renal 86.8% | A498 renal 58.7% | MOLT-4 leukemia 47.8%
active: CCRF-CEM leukemia 6.27%

COc1ccc(/C=N\Nc2nc(SCC(C)C)nc(-c3ccc(OC)cc3)c2C#N)cc1
active: SNB-75 CNS -23.3% | U251 CNS -7.88% | SN12C renal 2.1% | UO-31 renal -53.5% | TK-10 renal -54.7% | ACHN renal -71.7% | CAKI-1 renal 9.54% | A498 renal -7.9%
inactive: HCT-15 colon 71% | HT29 colon 56.4% | SNB-19 CNS 31% | PC-3 prostate 53.6% | SK-MEL-5 melanoma 77.2% | UACC-62 melanoma 86.1% | LOX IMVI melanoma 31.9% | SK-MEL-28 melanoma 101% | SK-MEL-2 melanoma 87% | EKVX NSCLC 35.1% | CCRF-CEM leukemia 38.6% | MOLT-4 leukemia 30.2%

NC(=O)c1c(NC(=O)/C=C/c2cccs2)sc2c1CCC(=O)C2
inactive: HCT-15 colon 13.1% | HT29 colon 15.8% | SNB-75 CNS 56.5% | SNB-19 CNS 64.5% | U251 CNS 22.2% | PC-3 prostate 13.4% | SK-MEL-5 melanoma 24.4% | UACC-62 melanoma 16.9% | LOX IMVI melanoma 18.4% | SK-MEL-28 melanoma 41.8% | SK-MEL-2 melanoma 49.7% | EKVX NSCLC 40.4% | SN12C renal 23.1% | TK-10 renal 43.9% | CAKI-1 renal 14.2% | A498 renal 115% | CCRF-CEM leukemia 10.5% | MOLT-4 leukemia 21.8%
active: UO-31 renal 5.7% | ACHN renal 5.27%

CCCCCCCCCCCCCCCCCCn1cc(COc2ccc(C=O)cc2)nn1
inactive: HCT-15 colon 95.9% | HT29 colon 91.6% | SNB-75 CNS 104% | SNB-19 CNS 97.5% | U251 CNS 107% | PC-3 prostate 99% | SK-MEL-5 melanoma 103% | UACC-62 melanoma 91.2% | LOX IMVI melanoma 85.5% | SK-MEL-28 melanoma 109% | SK-MEL-2 melanoma 96.4% | EKVX NSCLC 90.1% | SN12C renal 97.5% | UO-31 renal 93% | TK-10 renal 99.9% | ACHN renal 104% | CAKI-1 renal 104% | A498 renal 105% | CCRF-CEM leukemia 103% | MOLT-4 leukemia 92.4%

CCCN1C(=O)/C(=c2\sc3n(c2=O)NC2C(N=3)N(CC)C(=O)N2CC)c2ccccc21 (stereo not given)
inactive: HCT-15 colon 24.6% | HT29 colon 13.5% | SNB-75 CNS 12.9% | SNB-19 CNS 40.2% | U251 CNS 29.9% | PC-3 prostate 42.5% | SK-MEL-5 melanoma 41.8% | UACC-62 melanoma 31.8% | LOX IMVI melanoma 38.8% | SK-MEL-28 melanoma 54.5% | SK-MEL-2 melanoma 68.6% | EKVX NSCLC 55.7% | SN12C renal 38.1% | UO-31 renal 46.7% | TK-10 renal 86% | ACHN renal 47.5% | CAKI-1 renal 40.7% | A498 renal 29% | CCRF-CEM leukemia 25.1% | MOLT-4 leukemia 38%

O=C(Nc1cc(C(F)(F)F)cc(C(F)(F)F)c1)c1cc(Cl)ccc1O
5.13% (active) and 12.9% (inactive): SNB-19 CNS
active: HCT-15 colon -39.7% and -24.9% | HT29 colon 0.709% and 1.2% | SNB-75 CNS -64.9% and -39.3% | U251 CNS -5.01% and -11.5% | PC-3 prostate 5.05% and -0.956% | SK-MEL-5 melanoma -70.3% | UACC-62 melanoma -56% and -42.8% | LOX IMVI melanoma -62.1% and -58.6% | SK-MEL-28 melanoma -33.4% and -22.4% | SK-MEL-2 melanoma -40.3% | EKVX NSCLC 1.8% and 3.4% | SN12C renal -4.82% and -10.6% | UO-31 renal -64.4% and -19.6% | TK-10 renal -8.88% and 5.69% | ACHN renal -14% and 2.27% | CAKI-1 renal -20.5% and -23.8% | A498 renal -44.7% and -69.3% | CCRF-CEM leukemia -12.3% and -10.4% | MOLT-4 leukemia -38.9% and -44.7%

CCCCCCCCCCCCCCCC(=O)O[C@@H]1[C@@H](O)[C@@H](O)C([C@H](NC(=O)[C@@H]2C[C@@H](CCC)CN2C)[C@H](C)Cl)O[C@@H]1SC (stereo not given in full)
inactive: HCT-15 colon 99.9% | HT29 colon 111% | SNB-75 CNS 96.2% | SNB-19 CNS 101% | U251 CNS 102% | PC-3 prostate 97.6% | SK-MEL-5 melanoma 99.9% | UACC-62 melanoma 104% | LOX IMVI melanoma 105% | SK-MEL-28 melanoma 112% | SK-MEL-2 melanoma 112% | EKVX NSCLC 100% | SN12C renal 104% | UO-31 renal 77.2% | TK-10 renal 115% | ACHN renal 95.4% | CAKI-1 renal 96% | A498 renal 101% | CCRF-CEM leukemia 101% | MOLT-4 leukemia 103%

COc1ccc(/C=C2/C(=O)N=C3N2NC(c2ccccc2)=CN3c2ccccc2)cc1
inactive: HCT-15 colon 109% | HT29 colon 109% | SNB-75 CNS 98.1% | SNB-19 CNS 97.7% | U251 CNS 99.4% | PC-3 prostate 96.1% | SK-MEL-5 melanoma 97.4% | UACC-62 melanoma 94.2% | LOX IMVI melanoma 87.8% | SK-MEL-28 melanoma 108% | SK-MEL-2 melanoma 106% | EKVX NSCLC 103% | SN12C renal 96% | UO-31 renal 77.4% | TK-10 renal 124% | ACHN renal 96.2% | CAKI-1 renal 88.4% | A498 renal 107% | CCRF-CEM leukemia 101% | MOLT-4 leukemia 106%

CS(=O)(=O)Nc1cc(-c2ccc3ncnc(Nc4ccc(F)c(Cl)c4)c3c2)cnc1Cl
inactive: SNB-19 CNS 20.1% | SK-MEL-28 melanoma 14.8% | SN12C renal 10.2% | ACHN renal 14.6%
active: HCT-15 colon 8.37% | HT29 colon 9.63% | SNB-75 CNS -15.9% | U251 CNS 3.05% | PC-3 prostate -7.94% | SK-MEL-5 melanoma -93.5% | UACC-62 melanoma -8.21% | LOX IMVI melanoma -23.8% | SK-MEL-2 melanoma -7.25% | EKVX NSCLC -3.92% | UO-31 renal -3.81% | TK-10 renal -14.5% | CAKI-1 renal 3.33% | A498 renal -59.3% | CCRF-CEM leukemia 9.76% | MOLT-4 leukemia -19.9%

C[C@@H]1O[C@@H](O[C@H]2[C@@H](OC(=O)[C@]34CCC(C)(C)C[C@H]3C3=CC[C@@H]5[C@@]6(C)C[C@H](O)[C@H](O[C@@H]7O[C@H](CO)[C@@H](O)[C@H](O)[C@H]7O)[C@@](C)(CO)[C@@H]6CC[C@@]5(C)[C@]3(C)C[C@H]4O)OC[C@@H](O)[C@@H]2O)[C@H](O)[C@H](O[C@@H]2OC[C@@H](O)[C@H](O[C@@H]3OC[C@](O)(CO)[C@H]3O[C@@H]3OC[C@@H](O)[C@H](O)[C@H]3O)[C@H]2O)[C@H]1O[C@@H]1OC[C@](O)(CO)[C@H]1O
inactive: HCT-15 colon 86.4% | HT29 colon 60.3% | SNB-75 CNS 92.6% | SNB-19 CNS 80.7% | U251 CNS 42% | PC-3 prostate 66% | SK-MEL-5 melanoma 88.3% | UACC-62 melanoma 79.2% | LOX IMVI melanoma 81.3% | SK-MEL-2 melanoma 17.5% | EKVX NSCLC 39.7% | SN12C renal 25.5% | UO-31 renal 28.6% | TK-10 renal 74.2% | ACHN renal 78% | CAKI-1 renal 71.8% | CCRF-CEM leukemia 86% | MOLT-4 leukemia 86.6%
active: SK-MEL-28 melanoma 9.31% | A498 renal 5.96%

Nc1ccccc1SC(CC(=O)c1ccccc1)c1ccc([N+](=O)[O-])cc1 (stereo not given)
inactive: HCT-15 colon 87.7% and 59% | HT29 colon 19.7% and 39.1% | SNB-75 CNS 84.6% and 80.8% | SNB-19 CNS 93.2% and 101% | U251 CNS 62.6% and 57.4% | PC-3 prostate 70.9% and 59.6% | SK-MEL-5 melanoma 105% | UACC-62 melanoma 90.9% and 84.5% | LOX IMVI melanoma 41.7% and 45.5% | SK-MEL-28 melanoma 94.4% and 99.6% | SK-MEL-2 melanoma 137% and 87.4% | EKVX NSCLC 97.1% | SN12C renal 94% and 92.5% | UO-31 renal 55.1% and 39.2% | TK-10 renal 118% and 109% | ACHN renal 99.8% and 93.6% | CAKI-1 renal 70.2% and 91.7% | A498 renal 94.6% and 99.5% | CCRF-CEM leukemia 69.2% and 51.9% | MOLT-4 leukemia 82.3% and 61.6%
